Screens (PubChem BioAssay)
The list is not random: actives were taken first. Their share in the collection is about 2.5%.
GRK2 aptamer HTS: compounds blocking aptamer binding on GRK2 – biochemical, human GRK2, bead flow cytometry, HTS, primary screen | Beta-adrenergic receptor kinase 1 (Homo sapiens), P25098 | FAM-aptamer displacement from GRK2 | inhibition of aptamer binding, % at 10 µM | 0.59% of 330,000 active | AID 488847, 2010;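 active = inhibition of aptamer binding above 40%, roughly 3 SD of noise, on plates passing a quality check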;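 also: median bead fluorescence of bound FAM aptamer so fluorescent compounds give negative values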
MEKK3 PB1 HTS: modulators of MEKK3-MEK5 PB1 binding, primary screen, biochemical, wildtype MEKK3, multiplex bead flow cytometry, Alexa488-MEK5; 1.4% of 290,000 active; AID 1529, 2009; Mitogen-activated protein kinase kinase kinase 3 (Homo sapiens), Q99759; binding response (% of control), % at 10 µM; bead-based flow cytometry, Alexa488-MEK5 binding to MEKK3; actives lie on both sides; 0 = blocked by unlabeled MEK5, 100 = vehicle;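 active = binding response more than 3 SD above or below the average of its plate-row segment, actives on both sides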;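 also: Alexa488 bead fluorescence after subtracting the streptavidin-only scavenger bead signal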
Target sequence (Q99759 whole entry, looked up): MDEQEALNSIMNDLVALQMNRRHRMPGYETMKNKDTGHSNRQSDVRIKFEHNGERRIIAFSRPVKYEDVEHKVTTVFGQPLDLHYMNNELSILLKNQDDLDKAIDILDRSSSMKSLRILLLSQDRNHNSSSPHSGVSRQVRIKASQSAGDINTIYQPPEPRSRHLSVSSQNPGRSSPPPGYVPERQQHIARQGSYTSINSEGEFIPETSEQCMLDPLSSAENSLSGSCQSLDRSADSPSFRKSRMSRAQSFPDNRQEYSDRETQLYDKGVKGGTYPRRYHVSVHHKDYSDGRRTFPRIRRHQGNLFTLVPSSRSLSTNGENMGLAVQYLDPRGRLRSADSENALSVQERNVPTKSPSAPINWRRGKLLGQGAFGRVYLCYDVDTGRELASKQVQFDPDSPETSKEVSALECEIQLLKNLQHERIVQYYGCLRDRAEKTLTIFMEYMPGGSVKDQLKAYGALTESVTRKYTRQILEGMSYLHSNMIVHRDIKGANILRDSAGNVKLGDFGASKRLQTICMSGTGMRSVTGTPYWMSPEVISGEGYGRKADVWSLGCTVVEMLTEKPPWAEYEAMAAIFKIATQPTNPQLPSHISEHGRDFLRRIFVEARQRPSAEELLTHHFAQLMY
MEKK2 WT-MEK5: modulators of MEK5 binding to wildtype MEKK2, primary screen, biochemical, multiplex bead flow cytometry, Alexa488-MEK5 | AID 1531, 2009 | binding response (% of control), % at 10 µM | 1.1% of 290,000 active | Alexa488-MEK5 binding to MEKK2 WT; actives lie on both sides; in the data active = binding response below about 67% or above about 130%
MEKK2 mut-MEK5: MEK5 binding signal on mutant MEKK2 PB1, primary screen, biochemical, multiplex bead flow cytometry, Alexa488-MEK5. AID 1530, 2009. Alexa488-MEK5 binding to MEKK2 mutant. 0.35% of 290,000 active. percent response, % at 10 µM; in the data active = percent response above about 24%, passing the limit was not always enough
GRK2 inh confirm: GRK2 aptamer-displacing inhibitors, retest, confirmation, biochemical, cherry pick 1, bead flow cytometry. bead-bound GRK2, FAM-aptamer displacement. 4% of 2,000 active. aptamer displacement, % at 10 µM. shares compounds with GRK2 aptamer HTS;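 active = aptamer displacement above 40%, near three times the noise of non-fluorescent compounds, on plates passing quality checks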;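 also: negative values mostly reflect intrinsic compound fluorescence rather than true enhancement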
FAM quench CP1: quenches fluorescent RNA aptamer, GRK2 hit artifact; 2,000 tested, under 10 active; fluorescence response (% of DMSO), % at 10 µM; Carboxyfluorescein RNA aptamer on beads, flow cytometry quenching; hits give low values; AID 504580; shares compounds with GRK2 aptamer HTS;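 active = compounds that quench the bead-bound fluorescent RNA probe, cutting fluorescence to under half of the solvent control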;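 also: counterscreen run without GRK2 so only probe quenching by compound is measured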
Large screens that a line does not name were inactive (follow-up assays come after a bar, where shown).

CCCCC12CN3CCN(CC(C3)/C1=N\NC(=O)Nc1ccccc1)C2	none
CCCNS(=O)(=O)c1ccc(CCC(=O)N2CCOCC2)cc1	GRK2 aptamer HTS 61 | GRK2 inh confirm inactive | FAM quench CP1 inactive
COc1ccc(N=Cc2nc(-c3ccccc3)oc2OC(C)=O)cc1	GRK2 aptamer HTS 73 | GRK2 inh confirm inactive | FAM quench CP1 inactive
C=C1C2(C(=O)NCc3ccco3)CCC(C2)C1(C)C (stereo not drawn)	none
COc1ccc2c(c1)c(=O)oc1cc(OCC(=O)N3CCC(C)CC3)ccc12	GRK2 aptamer HTS 47.0 | GRK2 inh confirm inactive | FAM quench CP1 inactive
N/C(=N\OC(=O)COc1ccc2ccccc2c1)c1cccnc1	none
CCN(CC)C(=O)Cn1cc(C(=O)C(=O)N2CCc3ccccc32)c2ccccc21	none | GRK2 inh confirm inactive | FAM quench CP1 inactive
Cc1ccccc1Nc1nnc(SCC(=O)NCc2ccco2)s1	none
Cn1cccc1C(=O)OCC(=O)NC(=O)NC1CCCCC1	none
Cc1cccc(C)c1NC(=O)COC(=O)CNC(=O)C1CCCCC1	GRK2 aptamer HTS 95 (no result: MEKK3 PB1 HTS, MEKK2 WT-MEK5, MEKK2 mut-MEK5) | GRK2 inh confirm inactive | FAM quench CP1 inactive
CCCCOc1ccc(C(=O)NCC(=O)NCCOc2ccccc2)cc1	none (no result: MEKK3 PB1 HTS, MEKK2 WT-MEK5, MEKK2 mut-MEK5)
COc1cc2c(cc1OC)C(C)N(C(C)=O)CC2 (stereo not drawn)	none
O=C(Nc1cccnc1)C1CCCN(c2ncnc3c2nc2n3CCCCC2)C1 (stereo not drawn)	none
Cc1ccc(-n2c(=O)c3c4c(sc3n3c(=S)[nH]nc23)CCC4)cc1	none
COc1cc2c(cc1OC)C(C)N(S(=O)(=O)c1ccc(C)cc1)CC2 (stereo not drawn)	GRK2 aptamer HTS 49 | GRK2 inh confirm inactive | FAM quench CP1 inactive
CCC1CCCCN1CCCNC(=O)c1ccc(CS(=O)(=O)c2ccccc2OC)o1 (stereo not drawn)	none
CCOC(=O)CSc1[nH]c2cc(OC)ccc2c1[N+](=O)[O-]	none
O=C(O)c1ccc(-n2cccc2/C=C2/NC(=O)N(c3ccccc3)C2=O)cc1	GRK2 aptamer HTS 73 | GRK2 inh confirm inactive | FAM quench CP1 inactive
O=C(O)c1cc(-c2ccc(/C=C3\NC(=O)N(c4ccc(Cl)cc4)C3=O)o2)ccc1Cl	GRK2 aptamer HTS 50 | GRK2 inh confirm inactive | FAM quench CP1 inactive
COc1ccc(S(=O)(=O)N2CCCC2C(=O)Nc2nnc(-c3cccnc3)s2)cc1 (stereo not drawn)	none (no result: MEKK3 PB1 HTS, MEKK2 WT-MEK5, MEKK2 mut-MEK5)
COc1ccc(C2CC(C(F)(F)F)n3nc(C(=O)Nc4c(C)n(C)n(-c5ccccc5)c4=O)c(Cl)c3N2)cc1 (stereo not drawn)	none | GRK2 inh confirm inactive | FAM quench CP1 inactive
CC(=O)Nc1nc(-c2ccccc2)cc(-c2ccco2)c1C#N	GRK2 aptamer HTS 80 (no result: MEKK3 PB1 HTS, MEKK2 WT-MEK5, MEKK2 mut-MEK5) | GRK2 inh confirm inactive | FAM quench CP1 inactive
Cc1c(CCOC(=O)c2ccc(Cl)cc2Cl)sc[n+]1CC(=O)c1ccc(Br)cc1	none (no result: MEKK3 PB1 HTS, MEKK2 WT-MEK5, MEKK2 mut-MEK5)
Cc1ccc(NC2=C(Cl)C(=O)OC2OC(C)C)cc1 (stereo not drawn)	GRK2 aptamer HTS 47 | GRK2 inh confirm inactive | FAM quench CP1 inactive
CCn1nc(C)cc1C(=O)Sc1cccc(Br)c1	none
COc1ccc(O)c(/C=N/NC(=O)c2cc(=O)[nH]c3ccccc23)c1	GRK2 aptamer HTS 68 | GRK2 inh confirm inactive | FAM quench CP1 inactive
CC(=O)c1c(C)nc(-c2ccc(OCC(=O)Nc3cccc(C)c3C)cc2)n1O	none
O=C(NNC(=S)Nc1ccccc1C(F)(F)F)c1ccc(Br)o1	GRK2 aptamer HTS 42 | GRK2 inh confirm inactive | FAM quench CP1 inactive
O=C(NCC1CCN(Cc2cccc(Cl)c2)CC1)C1CCCN(c2ncnc3c2nc2n3CCCCC2)C1 (stereo not drawn)	none | GRK2 inh confirm inactive | FAM quench CP1 inactive
CCCN1CCC(NC(=O)Nc2cc(Cl)ccc2OC)CC1	none
O=C(Nc1ccccc1)N1CCCN(Cc2ccccc2F)C1	GRK2 aptamer HTS 99 | GRK2 inh confirm inactive | FAM quench CP1 inactive
